PubChem BioAssay AID720647 (Broad Institute, 2013)
Screen size: about 380,000 compounds; about 1,300 (0.34%) were called active.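 How the source made its calls: active means drop in luminescence signal, shown as inhibition above about 50% in the replicate tests (limit read from the data, passing the limit was not always enough); inconclusive means probably only some replicates passing the limit; inactive means the rest.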 Shown is part of a subset that was picked to be rich in actives.

These compounds were tested on Drosophila bursicon receptor LGR2 (rickets) (assay: LGR2 cAMP reporter signal reduction – cell-based, HEK293, CRE-luciferase reporter, bursicon stimulation, primary screen (AID 720647;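 further: agonist challenge used bursicon conditioned medium at about half maximal strength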)). Conditions: bursicon-stimulated, 4 h, at 9.99 µM, active compounds read high.
For `CC=Cc1ccc2n(c1=O)C[C@H]1[C@H](CO)[C@@H](C(=O)NC3CCCC3)N(Cc3cccnc3)[C@@H]21` (mixture of isomers), the inhibition was 5.27% (inactive).
`NCCCCCC(=O)N/N=C/c1ccc2nccnc2c1` was tested, and the inhibition was -0.608% (inactive).
In the case of `CCc1sc(N2[C@@H](C#N)[C@@H](c3ccccc3-c3ccccc3)[C@@H]2CO)nc1C`, the inhibition is reported as 0.259% (inactive).
`Cc1ccc(S(=O)(=O)Nc2ccc3c(c2)C(=O)N([C@H](C)CO)C[C@H](C)[C@H](CN(C)S(=O)(=O)c2ccc(F)cc2)O3)cc1` was tested, and the inhibition was 2.4% (inactive).
`C[C@H]1CN([C@@H](C)CO)C(=O)c2cc(C3=CCCCC3)cnc2O[C@@H]1CN(C)C(=O)c1ccc(F)cc1` was tested, and the inhibition was 2.17% (inactive).
With `COc1ccc2c3c(n(C)c2c1)[C@@H](CO)N(CC1CC1)CC31CN(C(=O)Nc2c(C)noc2C)C1` the inhibition was -9.38% (inactive).
In the case of `COC(=O)C[C@H]1CC[C@H](NC(=O)Nc2ccc(C(F)(F)F)cc2)[C@H](CO)O1`, the inhibition is reported as -0.777% (inactive).
`Cc1ccc2oc(=O)c3cnn(CC(=O)N(Cc4ccco4)C4CCCCC4)c3c2c1` was tested, and the inhibition was 64.3% (active).
With `Cc1cccc(-n2ncc(Cl)c(Cl)c2=O)c1` the inhibition was 103% (active).
With `O=C(Nc1cccc(F)c1)N1CC(=O)N2[C@H](CO)[C@H](c3ccc(C#CC4CC4)cc3)[C@@H]2C1` the inhibition was 8.66% (inactive).
`CS(=O)(=O)N1[C@@H](C#N)[C@H](c2ccc(C#CC3CCCCC3)cc2)[C@@H]1CO` was tested, and the inhibition was -5.08% (inactive).
With `COc1ccc2c3c([nH]c2c1)[C@H](CO)N(Cc1ccccc1Cl)CC31CN(C(=O)C2CC2)C1` the inhibition was 6.3% (inactive).
With `O=C(CSc1ccccc1F)NC1CCS(=O)(=O)C1` (stereo not drawn) the inhibition was 23.4% (inactive).
In the case of `O=C(C[C@H]1C=C[C@@H](NC(=O)C2CCOCC2)[C@@H](CO)O1)NCC1CCCCC1`, the inhibition is reported as 25% (inactive).
With `CCOc1cc(C(=O)OCC(=O)Nc2cccc(C)c2)ccc1OCC(=O)N1CCOCC1` the inhibition was 16.2% (inactive).
`CCNC(=O)C[C@@H]1CC[C@H]2[C@@H](COC[C@@H](O)CN2C(=O)c2cc(Cl)cc(Cl)c2)O1` was tested, and the inhibition was 11.4% (inactive).
`COc1cccc(/C=N/Nc2cc(C)nc(-c3ccccc3O)n2)c1O` was tested, and the inhibition was 90.5% (active).
With `COc1cccc2cc(C(=O)NCc3ccc(C)cc3)c(=N)oc12` the inhibition was -0.361% (inactive).
`CCN1[C@@H]2Cn3c(ccc(-c4cccc(OC)c4)c3=O)[C@H]1[C@@H](C(=O)N(C)C)[C@@H]2CO` was tested, and the inhibition was -2.29% (inactive).
With `CCOC(=O)C1=C(C)c2ccccc2OC1C(=O)OCC` (stereo not drawn) the inhibition was -7.81% (inactive).
With `C[C@@H]1CN([C@@H](C)CO)C(=O)c2cc(NS(=O)(=O)c3ccccc3)ccc2O[C@H]1CN(C)CC1CCCCC1` the inhibition was -4.25% (inactive).
With `C[C@H]1CN([C@@H](C)CO)S(=O)(=O)c2ccc(C#Cc3cccc(F)c3)cc2O[C@@H]1CN(C)S(=O)(=O)c1cn(C)cn1` the inhibition was 16.7% (inactive).
For `C[C@H](CO)N1C[C@H](C)[C@H](CN(C)CC2CC2)OCCCC[C@H](C)Oc2ccc(NC(=O)c3ccncc3)cc2C1=O`, the inhibition was -8.96% (inactive).
`COc1ccc(OC)c(CNC(=O)CCc2nc(-c3cccs3)no2)c1` was tested, and the inhibition was 2.08% (inactive).
With `C[C@@H]1CN([C@@H](C)CO)S(=O)(=O)c2ccc(Br)cc2O[C@@H]1CN(C)C(=O)C1CCCCC1` the inhibition was -1.83% (inactive).
In the case of `O=C(c1ccc(F)cc1)N1CC2(C1)[C@H](c1ccccc1)[C@@H](CO)N2Cc1ccccn1`, the inhibition is reported as -5% (inactive).
In the case of `COc1cccc(-c2ccc3c(c2)O[C@H](CN(C)C(=O)C2CCOCC2)[C@H](C)CN([C@H](C)CO)S3(=O)=O)c1`, the inhibition is reported as -17.4% (inactive).
`C=CCn1c(C)cc(C2=NNC(=NCC)SC2)c1C` was tested, and the inhibition was 84.5% (active).
For `CC(C)NC(=O)Nc1ccc2c(c1)CC(=O)N([C@H](C)CO)C[C@@H](C)[C@@H](CN(C)C(=O)Nc1ccc3c(c1)OCO3)O2`, the inhibition was -3.26% (inactive).
`CCCC(=O)Nc1ccc2c(c1)C(=O)N(C)C[C@H](OC)[C@H](C)CN(C(=O)c1ccccn1)[C@H](C)CO2` was tested, and the inhibition was 14% (inactive).
In the case of `COc1cc(SC)ccc1C(=O)Nc1nc(C)cs1`, the inhibition is reported as 102% (active).
`CCS(=O)(=O)N1CC2(C1)CN(S(=O)(=O)c1ccccc1)[C@H](CO)c1c2c2ccc(OC)cc2n1C` was tested, and the inhibition was -11.1% (inactive).
In the case of `C[C@@H]1CN([C@@H](C)CO)C(=O)c2cc(NC(=O)Cc3ccccc3)ccc2O[C@H]1CN(C)CC1CC1`, the inhibition is reported as -1.21% (inactive).
With `C[C@H]1CN([C@@H](C)CO)C(=O)c2cc(NC(=O)Cn3cnnn3)ccc2O[C@H]1CN(C)C(=O)NC1CCCCC1` the inhibition was -0.859% (inactive).
With `Cc1c(C(=O)NCCN(C)C)oc2ccc(S(=O)(=O)N3CCCC3)cc12` the inhibition was -6.68% (inactive).
`CCN(CC)C(=O)Cn1cc(S(=O)(=O)CC(=O)NCc2ccc3c(c2)OCO3)c2ccccc21` was tested, and the inhibition was -11.7% (inactive).
`C/C(=N/OC(=O)c1cccc(C(F)(F)F)c1)c1cnccn1` was tested, and the inhibition was 16.7% (inactive).
For `O=c1oc2ccccc2cc1-c1cn(-c2ccccc2)c(=S)[nH]1`, the inhibition was 102% (active).
`COc1ccc2c3c([nH]c2c1)[C@H](CO)N(Cc1cccc(F)c1)CC31CCN(CC2CC2)CC1` was tested, and the inhibition was 16% (inactive).
In the case of `CCC(=O)N(C)C[C@@H]1Oc2cc(-c3ccc(C#N)cc3)ccc2S(=O)(=O)N([C@@H](C)CO)C[C@@H]1C`, the inhibition is reported as -4.05% (inactive).
With `N#C[C@@H]1[C@H](c2ccc(C#Cc3cccc(F)c3)cc2)[C@@H](CO)N1C(=O)C1CCCC1` the inhibition was 82.4% (active).
In the case of `CSc1ncnc2c1ncn2CC(=O)C1CCC2C3CCC4=CC(=O)CCC4(C)C3CCC12C` (stereo not drawn), the inhibition is reported as 89.8% (active).
With `CN(C)C(=O)c1cccc(-c2cnc3sc(NCc4ccc5c(c4)OCO5)nn23)c1` the inhibition was 51.6% (active).
With `COc1ccc2c(c1)c(=Cc1ccc(N(C)C)cc1)c1cc(-c3ccccc3)[n+](C)n12` the inhibition was 102% (active).
`Cc1csc(OCC(=O)Nc2ccc(C)c(C)c2)n1` was tested, and the inhibition was 0.863% (inactive).
For `CC(C)C(=O)NC(NC(=S)NC1CCS(=O)(=O)C1)C(Cl)(Cl)Cl` (stereo not drawn), the inhibition was -0.282% (inactive).
In the case of `CCOc1ccc(N/C=C/C(=O)c2ccccc2)cc1`, the inhibition is reported as 70.1% (active).
`Cc1ccc(-c2cn3cc([N+](=O)[O-])ccc3n2)cc1` was tested, and the inhibition was 67.1% (active).
For `COc1ccc(-c2ccccc2[C@H]2[C@@H](CO)N(C(=O)C3CCC3)[C@H]2C#N)cc1`, the inhibition was 3.46% (inactive).
With `O=C(NCc1ccco1)/C(=C\c1cccc([N+](=O)[O-])c1)NC(=O)c1ccco1` the inhibition was 21.6% (inactive).
With `C[C@H]1CN([C@@H](C)CO)C(=O)c2cccc(NC(=O)CCCCCC(=O)Nc3ccccc3N)c2O[C@H]1CN(C)C(=O)Nc1ccccc1` the inhibition was 0.187% (inactive).
For `CCOC(=O)C(=Cc1ccccc1)C(=O)c1ccccc1`, the inhibition was 90.8% (active).
For `COc1ccccc1-c1cn(CC[C@@H]2CC[C@H](NC(=O)c3ccccc3F)[C@H](CO)O2)nn1`, the inhibition was 0.819% (inactive).
For `O=C1COc2ccc(C(=O)COC(=O)c3ccccc3Cl)cc2N1`, the inhibition was -31.2% (inactive).
In the case of `CC(C)CC#Cc1ccc([C@H]2[C@H]3CN(C(=O)CN4CCOCC4)CC(=O)N3[C@H]2CO)cc1`, the inhibition is reported as -1.92% (inactive).
In the case of `Cc1ccc(NC(=O)C2CCCN2C(=O)OCc2ccccc2)cc1C` (stereo not drawn), the inhibition is reported as 1.81% (inactive).
`O=C(C[C@H]1C[C@@H]2c3cc(NC(=O)CC4CC4)ccc3O[C@@H]2[C@H](CO)O1)NCc1cccnc1` was tested, and the inhibition was 2.45% (inactive).
`COc1ccc2c3c([nH]c2c1)[C@@H](CO)N(C(=O)Nc1ccc(F)cc1)CC31CN(S(C)(=O)=O)C1` was tested, and the inhibition was -10.4% (inactive).
For `COc1cc(Cl)c(C)cc1NC(=O)COC(=O)c1cc(SC)ccc1Cl`, the inhibition was 7.1% (inactive).
For `COc1ccc(-c2onc3ccc(C(C)=O)cc23)cc1`, the inhibition was -9.6% (inactive).
In the case of `O=[N+]([O-])c1ccc(NS(=O)(=O)c2ccccc2)c(Cl)c1`, the inhibition is reported as -13% (inactive).
For `CO[C@H](CN(C)C(=O)c1cnccn1)[C@@H](C)CN([C@@H](C)CO)S(=O)(=O)c1ccccc1`, the inhibition was -6.19% (inactive).
`CCOc1ccc(NCCC(=O)c2ccc3c(c2)OCO3)cc1` was tested, and the inhibition was -15.9% (inactive).
`O=C(Cc1cccnc1)N1CC(=O)N2[C@H](CO)[C@H](c3ccc(C#CC4CCCC4)cc3)[C@@H]2C1` was tested, and the inhibition was -25.4% (inactive).
For `O=C(C[C@H]1C=C[C@H](NC(=O)Cc2ccccn2)[C@@H](CO)O1)NCCc1ccccc1`, the inhibition was 12.4% (inactive).
For `O=C(C1CCCCC1)N1[C@H](CO)[C@@H](c2ccccc2)C12CN(Cc1cccc(Cl)c1)C2`, the inhibition was 1.64% (inactive).
With `COc1ccc2c3c(n(C)c2c1)[C@H](CO)NCC31CCN(C(=O)Nc2ccccc2F)CC1` the inhibition was -4.04% (inactive).
For `C[C@H]1CN([C@@H](C)CO)S(=O)(=O)c2ccc(-c3cccc(C#N)c3)cc2O[C@H]1CN(C)CC1CC1`, the inhibition was -1.41% (inactive).
With `O=C(C[C@@H]1CC[C@H](NC(=O)C2CCOCC2)[C@@H](CO)O1)Nc1ccccc1` the inhibition was -3.27% (inactive).
In the case of `CCC(=O)N1CC(=O)N2[C@@H](CO)[C@H](c3ccc(C#CC4CCCC4)cc3)[C@@H]2C1`, the inhibition is reported as -13.8% (inactive).
In the case of `C[C@@H]1CN([C@@H](C)CO)C(=O)c2cc(NS(=O)(=O)c3ccccc3)ccc2O[C@H]1CN(C)S(=O)(=O)c1ccc(Cl)cc1`, the inhibition is reported as 13.5% (inactive).
`COC(=O)Nc1ncc(CN2C(=O)c3ccccc3C2=O)s1` was tested, and the inhibition was -22.5% (inactive).
In the case of `Clc1ccc(-c2cc(C3CCNCC3)[nH]n2)c(Cl)c1`, the inhibition is reported as 2.21% (inactive).
In the case of `COc1ccc(-c2ccc(C3[C@@H]4CN(S(=O)(=O)c5cn(C)cn5)C[C@H]3N4)cc2)cc1` (stereo partly drawn), the inhibition is reported as -3.69% (inactive).
In the case of `Cc1ccc(S(=O)(=O)NCC[C@@H]2CC[C@@H](NC(=O)CCN3CCCCC3)[C@@H](CO)O2)cc1`, the inhibition is reported as 3.54% (inactive).
`C=CCN1CCN(C(=O)CCCc2ccccc2)CC1` was tested, and the inhibition was 66.7% (active).
In the case of `Cc1ccc(-c2cn3cc(C)ccc3n2)cc1`, the inhibition is reported as 102% (active).
`Cc1noc(C)c1S(=O)(=O)N(C)C[C@@H]1Oc2ccc(NC(=O)Cn3cnnn3)cc2CC(=O)N([C@@H](C)CO)C[C@H]1C` was tested, and the inhibition was 0.447% (inactive).
